Screening results as filed in PubChem BioAssay.
The entries come from a sample that favours hits as a whole.
Cycloheximide cs – Cycloheximide Counterscreen for Small Molecule Inhibitors of Shiga Toxin | max response, % | AID 2314, 2010 | cell reporter, cycloheximide protein synthesis inhibition counterscreen | hit rate 12% among 300,000; in the data active = max response mostly above about 13%, no sharp cut-off; inactive = mostly below about 14%; also: read at 38.3 µM for the half of the compounds with a filed dose
Tb PYK inh – qHTS of Trypanosoma Brucei Inhibitors | TbPYK enzyme, Kinase-Glo Plus ATP luminescence, 45 min | Potency, µM (highest dose often 76.8 µM), hits mostly inhibitors | hit rate 0.12% among 410,000 | AID 624173, 2012; also: nearly all actives have a fitted effect of over 50% in size
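Activity of T. brucei pyruvate kinase was followed by Kinase-Glo Plus luminescence after the enzyme reacted 45 min at room temperature with 130 uM ADP (final) and substrate. Test compounds were added before ADP at multiple concentrations.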
Sm TGR inh – qHTS Assay for the Inhibitors of Schistosoma Mansoni Peroxiredoxins; Schistosoma mansoni thioredoxin glutathione reductase (TGR), Q962Y6; purified TGR, DTNB reduction, TNB absorbance 405 nm; Potency, µM (series often up to 114 µM), most hits filed as inhibitors; hit rate 3% among 360,000; AID 485364, 2010; also: nearly all actives have a fitted effect of over 60% in size
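TGR 20 nM + NADPH 100 uM (dispensed conc.), cpd preinc 15 min RT; start with NADPH (500 uM addition) then DTNB (15 mM addition). Kinetic TNB absorbance, 405 nm filter. Four-parameter Hill fit across titration.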
Giardia FBPA inh – qHTS Assay for Inhibitors of Fructose-1,6-bisphosphate Aldolase from Giardia Lamblia | Potency, µM (series often up to 59.6 µM), most hits filed as inhibitors | hit rate 0.71% among 290,000 | A8B2U2 | purified Giardia FBPA; also: nearly all actives have a fitted effect of over 55% in size
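Giardia FBPA (40 nM reagent) was preincubated 10 min at RT with compound (up to 57.5 uM final), then substrate plus GAPDH/TPI/NAD/arsenate coupling system with diaphorase/resazurin was added; resorufin fluorescence (525/598 nm) was read after 20 min.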
LmPK inhibitor – qHTS Assay for Inhibitors of Leishmania Mexicana Pyruvate Kinase (LmPK); Q27686; purified LmPK, Kinase-Glo ATP luminescence, 1 h; Potency, µM (titrated, usually from 57.5 µM), hits mostly inhibitors; hit rate 0.37% among 290,000; AID 1721, 2009
Target sequence (Q27686 whole entry, looked up): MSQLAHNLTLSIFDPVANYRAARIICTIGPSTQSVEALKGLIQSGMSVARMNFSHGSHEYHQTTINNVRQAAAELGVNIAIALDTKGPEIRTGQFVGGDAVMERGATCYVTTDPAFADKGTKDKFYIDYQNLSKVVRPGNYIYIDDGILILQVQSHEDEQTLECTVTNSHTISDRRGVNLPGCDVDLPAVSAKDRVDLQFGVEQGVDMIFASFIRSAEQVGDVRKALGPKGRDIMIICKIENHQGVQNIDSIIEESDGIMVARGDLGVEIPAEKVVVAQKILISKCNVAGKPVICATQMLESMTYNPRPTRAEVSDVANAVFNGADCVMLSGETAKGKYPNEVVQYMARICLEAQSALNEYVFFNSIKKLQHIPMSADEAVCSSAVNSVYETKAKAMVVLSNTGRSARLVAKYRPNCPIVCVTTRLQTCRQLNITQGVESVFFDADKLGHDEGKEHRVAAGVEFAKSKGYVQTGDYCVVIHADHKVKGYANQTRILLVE
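Kinase-Glo luminescence read after 1 h RT reaction of 0.1 nM LmPK with 0.5 mM PEP and 0.1 mM ADP. Activity scaled between uninhibited and enzyme-free controls.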
Shiga toxin inh – A qHTS for Small Molecule Inhibitors of Shiga Toxin; hit rate 9.2% among 290,000; inhibition, % at 38.7 µM; Vero cells, Shiga toxin protein synthesis inhibition reporter; in the data active = inhibition mostly above about 28%, no sharp cut-off; inactive = mostly below about 43%
Hits are given with their value; 0 = inactive; ? = inconclusive; - = no result given; + = active, no number; [ ] = remark or other dose. Unless noted, calls follow the shape of the dose curve; as a rule, active = well fitted curve in the direction sought with a large enough effect; inconclusive = small, poorly fitted or top-dose-only effect, or another doubt; inactive = no such curve, though single readings can be large; an effect the other way counts as inactive or inconclusive.

SMILES	Cycloheximide cs	Tb PYK inh	Sm TGR inh	Giardia FBPA inh	LmPK inhibitor	Shiga toxin inh
NNC(=O)c1cccc(O)c1	67	0	0	0	0	58
Cc1c(Cl)cccc1-c1ccc(CNc2ccc3[nH]c(=O)[nH]c3c2)o1	-	0	0	-	-	-
Cc1ccc(NC(=O)Cn2c(=O)c(C(F)(F)F)nc3ccccc32)cc1C	-	0	0	-	-	-
COc1cc(NC(=S)NCc2cccnc2)cc(OC)c1OC	0	0	?	0	0	0
O=C(NCc1ccncc1)Nc1cccc(Cl)c1	16	0	0	0	0	0
O=[N+]([O-])c1cc(C(F)(F)F)ccc1NCCOc1ccccc1	48	0	0	0	0	31
CCc1nc2ccc(C(=O)NCCNC(C)=O)cn2c1N(C)Cc1ccc(OC)cc1	-	0	-	-	-	-
NC(=O)N/N=C/C=C/c1ccccc1	0	0	-	0	0	0
O=C(Nc1cccc(Cl)c1)Nc1csc([N+](=O)[O-])c1	16	0	0	0	0	46
CCCC1=NN(c2ccc([N+](=O)[O-])cc2)C(=O)/C1=C/N(C)C	20	0	0	0	0	0
CC1=NN(c2ccc([N+](=O)[O-])cc2)C(=O)/C1=C\N(C)C	22	0	?	0	16µM	0
CCCCn1nc2cc(C(=O)NCCc3cccs3)ccc2c1OCC	0	0	0	0	0	0
Nc1nc(COc2ccc3ccccc3c2)cs1	59.7	0	0	0	0	116.0
O=C(CN1C(=O)C2C3C=CC(C3)C2C1=O)OCC(=O)c1ccccc1 (configuration not stated)	21.0	0	0	0	0	37.4
COc1ccc(/C=C\c2onc(C)c2S(=O)(=O)N2CCC(C(=O)Nc3cccc(Cl)c3)CC2)cc1	-	0	0	-	-	-
COc1cc(NC(=O)c2cccc([N+](=O)[O-])c2C)ccc1NC(=O)c1ccco1	19	0	0	0	0	72
O=C(Nc1cc(S(=O)(=O)N2CCOCC2)ccc1Cl)C1CCC1	-	0	0	-	-	-
CC(=O)c1ccc(N2CCN(S(=O)(=O)c3ccc(-c4cnc(C5CC5)o4)cc3)CC2)cc1	0	0	0	-	0	0
CC(C)/C=N/NC(=O)c1ccc(Cl)cc1	24	0	0	0	0	0
OC(COc1ccc2ccccc2c1)CN1CCCC1 (configuration not stated)	18.2	0	0	?	0	0
COc1ccc(S(=O)(=O)Cc2ccc(C(=O)N3CCN(c4cc(Cl)ccc4C)CC3)o2)cc1	0	0	0	0	0	0
CCOc1ccc(-c2cnc(NCc3cccc4ccccc34)n2CCOC)cc1	0	0	0	?	0	0
O=C(N/N=C/c1ccccc1OCc1ccccc1)c1cccs1	42	0	0	0	0	+
CCOc1ccc(NC(=O)CC2C(=O)N(c3ccccc3)C(=O)N2Cc2cccc(OC)c2)cc1 (configuration not stated)	-	0	0	-	-	-
CC(NC(=O)CCCN1C(=O)CCn2nc(-c3cn(C)c4ccccc34)cc21)c1ccccc1 (configuration not stated)	-	0	0	-	-	-
SMILES	Cycloheximide cs	Tb PYK inh	Sm TGR inh	Giardia FBPA inh	LmPK inhibitor	Shiga toxin inh
CCC1(c2ccc(F)cc2)NC(=O)NC1=O (configuration not stated)	0	0	0	0	0	0
Cc1ccc(S(=O)(=O)NNC(=S)Nc2ccccc2)cc1	23	0	0	?	0	0
COCC(=O)Nc1cc(C(=O)Nc2cccc(C)c2C)ccc1Cl	14	0	0	0	0	0
O=C1c2ccccc2NC(c2ccc(-c3cccs3)o2)N1O (configuration not stated)	-	0	31.6µM	-	-	-
COc1cc(C=O)ccc1OCCOCCOc1cc(C)ccc1Cl	0	0	0	0	0	0
CN(CCc1ccccc1)C(C(=O)Nc1ccc2c(c1)OCCO2)C1CC1 (configuration not stated)	-	0	-	-	-	-
C[C@@H](CCc1ccccc1)NC[C@H](O)c1ccc(O)c(C(N)=O)c1	-	0	-	0	-	-
O=[N+]([O-])c1ccccc1N=Nc1ccc(O)cc1	-	0	-	-	-	-
COCC1COS(=O)(=O)NC1(C)C (configuration not stated)	0	0	0	0	0	0
O=C(NCCc1ccc(O)cc1)c1ccc(Cl)cc1	55.8	0	0	0	0	69.5
O=[N+]([O-])CC(c1ccc(F)cc1)c1c[nH]c2ccccc12 (configuration not stated)	0	0	0	0	0	0
O=C(c1ccc2c(c1)OCO2)N1CCCc2ccccc21	40	0	0	0	0	74
